Screening data (PubChem BioAssay)
Sa growth inh = inhibitors of Staphylococcus aureus growth at 42 °C. actives 0.53% (n = 170,000). S. aureus RN4220 growth, OD600, 20 h; stronger effect = lower value. relative growth, % (no concentration beside the values);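 active = relative growth at most 50% at the other temperature and 20+ points below 30 °C, or under 10% at both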
S aureus helic = S. aureus DNA helicase inhibition; inhibition, % (concentration not given with the values); actives 0.05% (n = 120,000); AID 485395; purified S. aureus helicase, fluorescence unwinding assay; in the data active = inhibition above about 25%, passing the limit was not always enough;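 note: 0% = mean of negative control wells and 100% = mean of positive control wells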
An asterisk follows results filed as active; nt = no result shown. This is one part of a sample in which hits are shown more often than they occur.

SMILES | Sa growth inh | S aureus helic
N/C(Cn1ccccc1=O)=N\O | 82.1 | -14.0
Cc1ccc(NC(=O)c2cccc(S(C)(=O)=O)c2)cc1 | 99.4 | -13.0
Cc1sc2nc[nH]c(=S)c2c1-c1ccccc1 | -0.5* | 11.0
CCc1c(C)sc2c1CCN(Cc1ccccc1)C2c1ccccc1 (centres undefined) | -1.1* | nt
Cc1cc2nc3ccc(=[N+](C)C)cc-3sc2cc1N | 209.4 | 132.0*
O=C(NCCN1CCOCC1)c1ccc2c(c1)CCN2S(=O)(=O)c1ccc(Br)cc1 | 88.0 | 22.0
O=C(Nc1ccc2c(c1)OCO2)c1cn(-c2ccccc2)nc1-c1cccs1 | 89.7 | 23.0
CC(CNC(=S)Nc1cccc(Cl)c1)CSc1ccc(Cl)cc1 (centres undefined) | -0.4* | 4.0
O=C1/C(=C/c2cccnc2)SC(=S)N1C1CCCC1 | 7.2* | 8.0
N/C(=N\OC(=O)CCN1C(=O)c2ccccc2C1=O)c1ccncc1 | 102.1 | 11.0
Cc1ccc(S(=O)(=O)N2CCc3cc(C(=O)Nc4ccc(C)c(C)c4)ccc32)cc1 | 91.5 | nt
CN(C)c1ccc(Nc2nc(-c3cccnc3)nc3ccccc23)cc1 | 0.2* | 12.0
COc1ccc(S(=O)(=O)Nc2ccc3c(c2)n(C)c(=O)n3C)cc1C(=O)N1CCCCCC1 | 84.0 | -19.0
CN1C(=O)/C(=C\C(=O)c2cccs2)c2ccccc21 | 2.9* | -11.0
C=CCN(CC=C)C(=O)c1ccc2c(c1)OCO2 | 112.0 | 0.0
CCN(CC(=O)Nc1ccc(OC)cc1)C1CCCCC1 | 94.1 | 3.0
O=C(c1ccccc1)N1CCC2(CC1)Cc1ccccc1C2=O | 87.5 | 11.0
Cn1c(-c2ccccc2)cc(C=Nc2ccccc2)c1O | 4.0* | 1.0
N#Cc1ccc(CSc2nc(-c3cccs3)c3c(c2C(=O)O)CCCC3)cc1 | 0.1* | 15.0
CC(C)C(=O)Nc1cccc2nsnc12 | 1.2* | -2.0
Cc1ccc2oc(=O)c3cc(C(=O)NCCCN4CCN(C)CC4)sc3c2c1 | 106.7 | -6.0
Cc1c(C(=O)Nc2ccc(F)cc2)oc2ccc3c(c12)C(=O)CC(C)(C)O3 | 92.3 | -23.0
Cc1nn(CC(=O)c2ccc(Br)cc2)c(N)[n+]1C | nt | -14.0
O=C(O)Cc1ccc2c(c1)OCCCO2 | 89.8 | 2.0
CCN(CC)c1nc(N)c2c(N)nc3c(c2c1C#N)C(=O)CN3Cc1ccccc1 | 104.1 | -14.0
SMILES | Sa growth inh | S aureus helic
CC(O)CN=c1cc(-c2ccccc2)oc2ccc(Cl)cc12 (centres undefined) | 68.2 | 39.0
O=C(Nc1ccc2[nH]c(=O)oc2c1)c1ccccc1 | 103.8 | -20.0
Cc1cc(C(=O)COC(=O)CN=C2NS(=O)(=O)c3ccccc32)c(C)n1C | 76.7 | -8.0
CCn1cc(C(=O)O)c(=O)c2cc(F)c(N(C)CCc3ccc(OC)c(OC)c3)cc21 | 0.0* | 23.0
COc1ccc(OC(=O)c2cc(-c3ccc4c(c3)OCCO4)on2)cc1 | 97.2 | nt
O=C(/C=C(\O)c1ccc(Cl)cc1)C(F)(F)F | -0.1* | -2.0
Oc1c(CN2CCOCC2)cc(Cl)c2cccnc12 | 1.3* | -3.0
CN(C)[C@@H]1C(=O)C(C(=O)NCN2CCCC2)=C(O)[C@@]2(O)C(=O)C3=C(O)c4c(O)cccc4[C@@](C)(O)C3CC12 (some centres undefined) | 85.9 | nt
Cc1ccc(CS(=O)(=O)c2ncc(Cl)c(C(=O)Nc3nnc(C(C)C)s3)n2)cc1 | 5.6* | nt
C[C@H]1O[C@@H](n2cc(F)c(=O)[nH]c2=O)[C@H](O)[C@@H]1O | 1.1* | nt
CCCSC(=S)c1c(C)[nH]n(-c2ccc(C)cc2)c1=O | 122.8 | nt
Cc1ccc(N(C(C)C(=O)N(C)C)S(C)(=O)=O)cc1 (centres undefined) | 103.5 | 7.0
Clc1cc2c(c3ncccc13)OCN(CC1CCCO1)C2 (centres undefined) | 1.0* | -13.0
COc1ccc(/C=C(\C#N)c2cccs2)cc1 | 47.2* | -12.0
CC1CCCCN1CCCNC(=O)Cn1ncc2ccc(Cl)cc21 (centres undefined) | 87.9 | 12.0
O=C(c1cccc(Cl)c1)N1CCC(c2nc3c(nnn3Cc3ccc(F)cc3F)c(=O)[nH]2)CC1 | 0.2* | nt
O=C(O)CCN(Cc1ccccc1)S(=O)(=O)c1cccc(C(F)(F)F)c1 | 138.1 | 10.0
Oc1c(Cl)cc(Cl)cc1C(O)(C(F)(F)F)C(F)(F)F | 7.3* | 21.0
Cc1cc(OCC(=O)NCc2ccco2)c(C)cc1Br | 93.4 | 7.0
CCn1c(SCc2cc(=O)oc3cc(O)ccc23)nc2ccccc21 | 92.9 | -1.0
CCC(=O)c1cc(Cl)cc(Cl)c1O | 124.0 | 8.0
COC(=O)c1ccsc1NC(=O)CCOc1ccccc1 | nt | 13.0
Oc1ccccc1-c1cc(C(F)(F)C(F)F)no1 | 1.5* | -15.0
CCN(CC)C(=O)c1cc(-c2ccccc2O)on1 | 116.5 | 4.0
O=C(Nc1ncnc2sccc12)C1CCCCC1 | 4.5* | 8.0
SMILES | Sa growth inh | S aureus helic
CCn1cc(C(=O)O)c(=O)c2cc(F)c(F)cc21 | 85.0 | 8.0
COC(=O)c1cn(NC(=O)CSc2ccncc2)c(=O)c2ccccc12 | 105.6 | 6.0
NC(=O)c1cc2ccc(O)cc2oc1=O | 97.0 | 2.0
CNC(=O)CC1Sc2ccc(C(F)(F)F)cc2NC1=O (centres undefined) | nt | 27.0
COC(=O)CSc1nnc(-c2ccccc2)n1-c1ccccc1 | 69.6 | -2.0
COc1nc(OC)nc(N2CCN(c3cc(C)ccc3C)CC2)n1 | 91.7 | 7.0
Nc1[nH]n(-c2ccccc2)c(=O)c1C1=NCCCCC1 | 105.6 | 4.0
CCCCCS(=O)(=O)c1oc(-c2cccs2)nc1S(=O)(=O)c1ccc(C)cc1 | 88.0 | nt
COc1ccc2[nH]c(C)cc(=S)c2c1 | 82.9 | 12.0
COc1cc2ccc3c(CCN(C)C)cc(OC)c(OC)c3c2cc1OC | 88.7 | 10.0
Cc1ccc(N2C(=O)CC(N3CC4(C)CC3CC(C)(C)C4)C2=O)cc1 (centres undefined) | 92.5 | 20.0
CC(C)(C)OC(=O)CN1C(=O)S/C(=C/c2cccs2)C1=O | 105.7 | 4.0
N#C/C(=C\c1ccc(C(F)(F)F)cc1)c1cccs1 | 99.1 | nt
COc1ccc(CCN(C)C(=O)Cn2nnc(-c3ccccc3Br)n2)cc1OC | 91.9 | -3.0
O=C(Oc1c(C(=O)c2ccccc2)sc2ccccc12)c1ccco1 | 1.7* | 6.0
CC1(C)C2CC=C(/C=N/NC(=O)c3cccnc3)C1C2 (centres undefined) | 91.5 | 13.0
CCOC(=O)C(Cc1ccc(NC(=O)c2ccccc2)cc1)N1C(=O)c2ccccc2C1=O (centres undefined) | 100.2 | 2.0
Cc1ccc2c(c1)c1c3n2CCCNC3CCC1 (centres undefined) | 93.5 | 2.0
O=C(CSc1nc(-c2cccc(Cl)c2)nc2cc(=O)[nH]n12)Nc1ccccc1 | 88.6 | nt
O=C(Nc1ncc(Cc2ccccc2Cl)s1)c1ccco1 | nt | -8.0
Nc1cn(-c2ccccc2)nc1-c1ccccc1 | 121.7 | 5.0
CCCSC(=S)c1c(C)[nH]n(-c2ccccc2)c1=O | 0.2* | -7.0
CCN(CC)CCCNc1nc2cc(OC)c(OC)cc2c2nc(-c3cccnc3)nn12 | 93.5 | 43.0
CCc1c(C)sc2c1CCN(Cc1ccccc1C#N)C2c1ccccc1 (centres undefined) | 97.9 | nt
COc1ccc(OC)c(NC(=O)c2nc(S(=O)(=O)Cc3ccc(F)cc3)ncc2Cl)c1 | -1.1* | nt
Cc1ccc(-c2nc(I)ccc2O)cc1 | 9.1* | -5.0
NC(=S)N/N=C/c1ccc(N2CCOCC2)s1 | 81.1 | 10.0
Cc1sc2nc[nH]c(=O)c2c1-c1ccccc1 | nt | -4.0
CNC(=O)Sc1ccccc1Cl | -0.6* | nt
